Source: PubChem BioAssay (National Center for Advancing Translational Sciences (NCATS))
HT1080NT lethal – qHTS for induction of synthetic lethality in tumor cells producing 2HG: qHTS for the HT-1080-NT fibrosarcoma cell line. HT-1080-NT fibrosarcoma viability, CellTiter-Glo ATP luminescence, 48 h. Potency, µM (series often up to 46.1 µM), for the others: at the highest dose activity, negative = less viability, actives largely listed as cytotoxic. 360,000 compounds, 1.6% hits. AID 686970, 2013;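 further: NT is the 2HG producing partner of a matched IDH1 knockdown line; 0% = DMSO-treated cells and -100% = media-only wells without cells; nearly all actives have a fitted effect of over 55% in size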
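Read-out is CellTiter-Glo luminescence after 10 minutes at room temperature, following 48 hours' compound treatment of HT-1080-NT cells (750 cells/well, RPMI, 5% FBS, 37 degrees C).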
HT1080 IDH1KD tx – qHTS for induction of synthetic lethality in tumor cells producing 2HG: qHTS for the HT-1080-IDH1KD cell line; HT-1080 IDH1 knockdown viability, ATP luminescence, 48 h; Potency, µM (series often up to 46.1 µM), for the others: at the top dose activity, negative = toxicity, most hits filed as cytotoxic; 360,000 compounds, 2% hits; AID 686971, 2013;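 further: 0% = DMSO wells and -100% = cell-free medium wells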
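Knockdown cells (IDH1KD HT-1080) received compounds 2 h after plating at 750 cells/well and were kept 48 h at 37 °C in 5% FBS RPMI. A CellTiter-Glo luminescence read gave % activity for curve fitting.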
KB-V1 MDR tox – qHTS assay for MDR1-selective chemotherapeutics: Primary screen using the drug-selected MDR subline cells KB-V1. KB-V1 MDR cells viability, CellTiter-Glo, 72 h. Potency, µM (titrated, usually from 46.1 µM), most hits filed as cytotoxic. 400,000 compounds, 3.4% hits; further: on the % scale 0 is the no-effect control and ±100 the full control effect; nearly all actives have a fitted effect of over 60% in size
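Readout: CellTiter-Glo luminescence, 10 min after addition. Cells: KB-V1 MDR subline, 72 h at 37 degrees C with compound. Analysis: corrected, normalized data fitted to concentration-effect curves.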
SW480 rereplic – A quantitative high throughput screen for small molecules that induce DNA re-replication in SW480 colon adenocarcinoma cells. SW480 DNA re-replication, Hoechst DNA content imaging, 48 h. 340,000 compounds, 1.8% hits. Potency, µM (highest dose often 46.1 µM), for inactives: at the top dose re-replication activation, usual class: activators. AID 624297, 2012; further: % of control where 0% means no effect; nearly all actives have a fitted effect of over 55% in size
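Image-based read-out: total Hoechst fluorescence of nuclei (405 nm excitation, 500-530 nm emission), with hits raising the fraction of high-intensity nuclei. SW480 colon cells incubated 48 hr with compounds at 37 C.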
MCF10A rereplic – A quantitative high throughput screen for small molecules that induce DNA re-replication in MCF 10a normal breast cells; MCF 10A DNA re-replication, Hoechst nuclear intensity, 48 h; Potency, µM (top dose mostly 46.1 µM), for the others: top-dose activity, positive = re-replication, hits mostly activators; 350,000 compounds, 2.9% hits; further: % of control where 0% means no effect; nearly all actives have a fitted effect of over 50% in size
KB-3-1 tox – qHTS assay for MDR1-selective chemotherapeutics: Primary screen using the parental adenocarcinoma cell KB-3-1; KB-3-1 viability, CellTiter-Glo ATP luminescence, 72 h; Potency, µM (titrated, usually from 46.1 µM), hits mostly cytotoxic; 400,000 compounds, 1.4% hits; AID 1347075, 2019; further: on the % scale 0 is the no-effect control and ±100 the full control effect; nearly all actives have a fitted effect of over 60% in size
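Cells are dispensed, compounds pinned in, plates held at 37 °C for 72 h, then CellTiter-Glo is added and luminescence read after 10 minutes. Cell line: parental KB-3-1 in phenol-red-free DMEM, 10% FBS.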
The depositor's hits bear a star; i = inactive; ? = inconclusive; nt = no result given; ! = repeats disagree; [ ] = another dose, or the depositor's remark. Compounds with a hit are over-represented: about 8% of the library has one in this group of screens. The call rests on the fitted dose curve; in most records, active means well fitted curve in the direction sought with a large enough effect; inconclusive means small, poorly fitted or top-dose-only effect, or another doubt; inactive means no such curve, though single readings can be large; an effect the other way counts as inactive or inconclusive. Potency means the concentration at half of the fitted maximal effect.

SMILES	HT1080NT lethal	HT1080 IDH1KD tx	KB-V1 MDR tox	SW480 rereplic	MCF10A rereplic	KB-3-1 tox
COc1ccc(OC)c(CNC(=O)C2CCN(S(=O)(=O)c3ccc4[nH]c(=O)oc4c3)CC2)c1	nt	nt	i	nt	nt	i
O=C(c1ccc(Cn2c(=S)[nH]c3ccc(N4CCOCC4)cc3c2=O)cc1)N1CCN(c2ccc(F)cc2)CC1	-3%	-13%	?	12%	4.6µM*	i
O=C(COc1ccccc1C(=O)Nc1ccccc1)NCCCCc1ccccc1	-11%	-24%	nt	nt	nt	nt
N#CC1=C(SCC(=O)NCc2ccccc2)NC(=O)CC1c1ccco1 (centres undefined)	-5%	0%	i	-3%	-7%	i
COc1ccc2nc(C)cc(SCC(=O)N/N=C/c3ccccc3)c2c1	-10%	-10%	i	-6%	3%	i
COc1ccc(C2c3c(n(C)c4ccccc34)C(=O)N2CC(=O)Nc2c(C)cc(C)cc2C)cc1 (centres undefined)	nt	nt	i	nt	nt	i
COc1cccc2c1C(=O)/C(=C/c1ccc(N(C)C)cc1)C2	nt	nt	i	nt	nt	i
Cc1nc(-c2cccc(NC(=O)Cc3ccccc3)c2)cs1	2%	-3%	16µM*	-8%	9%	i
CC(=O)c1ccc(-c2nc3c4ccccc4ccn3c2C(C)=O)o1	16%	16%	7.3µM*	7%	-6%	?
CC1CN(C(=O)c2cc(S(=O)(=O)N3CCCCC3)ccc2Cl)CC(C)O1 (centres undefined)	12%	6%	21µM*	1%	2%	i
O=C(CCCCn1c(=O)c2ccccc2n(Cc2ccc(Cl)cc2)c1=O)NCc1ccco1	?	-17%[9.24 µM]	4.6µM*	?	?	15µM*
CCCCCCC[n+]1ccc(C)c2ccccc21	nt	nt	i	nt	nt	0.58µM*
Cn1c(O)c(N=NC(=O)c2cc(-c3cccs3)nc3ccccc23)c2ccccc21	-8%	-19%	?	1%	?	i
Clc1ccc(C2=Nn3c(nnc3-c3n[nH]c4c3CCC4)SC2)cc1	5.8µM*	5.8µM*	3.7µM*	6.5µM*	?	3.7µM*
CC(=O)Nc1nonc1-c1nc2ccccc2n1Cc1ccccc1Br	nt	nt	i	nt	nt	?
CC(Sc1nnnn1-c1ccccc1)C(=O)NC1CCCC1 (centres undefined)	7%	7%	13µM*	-2%	3%	i
O=[S+]([O-])(Nc1ccccc1F)c1cccc(NC/C=C/c2ccccc2)c1	nt	nt	i	nt	nt	i
COCc1ccc(CN2CCC(C(=O)Nc3cccc(-c4cccc(Cl)c4)c3)CC2)o1	15µM*	16µM*	?	?	?	?
O=C(NC1CCCC1)c1cnn2c(C(F)(F)F)cc(-c3ccco3)nc12	3%	?	5.2µM*	0%	?	i
Cc1ccc(NC(=O)C(=O)NN)cc1	-4%	3%	i	3%	0%	i
CC(C)(C)OC(=O)N1CCc2nc(N3CCN(c4ncccn4)CC3)ncc2C1	nt	nt	i	nt	nt	i
CCC(C)(C)NC(=O)C(c1ccc(C)o1)N(C(=O)c1csnn1)c1cccc(F)c1 (centres undefined)	0%	-9%	16µM*	-1%	0%	i
COc1ccc(NC(=O)c2c(-c3ccc(C)cc3)nnc3ccccc23)cc1OC	nt	nt	i	nt	nt	i
COC(=O)/C(=C\Nc1ccc(Cl)cc1Cl)NC(=O)c1ccc(OC)cc1	3.3µM*	1.6µM*	4.1µM*	6.5µM*	18µM*	5.8µM*
O=C(CN1C2CCCC1CC(NC(=O)C1CCCCC1)C2)Nc1ccccc1C(F)(F)F (centres undefined)	-28%	?	?	-9%	0%	i
SMILES	HT1080NT lethal	HT1080 IDH1KD tx	KB-V1 MDR tox	SW480 rereplic	MCF10A rereplic	KB-3-1 tox
OC(CNCCC(c1ccccc1)c1ccccc1)COc1ccccc1 (centres undefined)	?	23µM*	?	1%	?	i
O=C(C[N+]1(CC(O)c2ccccc2)CCOCC1)c1ccccc1 (centres undefined)	nt	nt	i	nt	nt	i
Brc1cccc(-c2nnc3sc(CN4CCC5(CC4)OCCO5)cn23)c1	3%	1%	21µM*	-6%	23%	i
COc1cc(C(=S)N2CCN(c3cccc(Cl)c3)CC2)ccc1O	?	16µM*	?	21µM*	15µM*	8.2µM*
O=c1cc(-c2ccccc2)oc2cccc(O)c12	15%	10%	i	-9%	-7%	i
Cc1cc(NC(=O)CSc2nnnn2C)n(-c2ccccc2)n1	5%	10%	i	4.1µM*	6.5µM*	i
CN(C)c1cccc(-c2cc(N3CCC(C(N)=O)CC3)ncn2)c1	nt	nt	i	nt	nt	?
COc1ccc(/C=N/Nc2nc3ccccc3s2)cc1O	-15%	-18%	?	-4%	15%	i
COc1cccc(CNC(=O)c2ccc(CSc3nc4ccncc4n3Cc3cccc(C)c3)cc2)c1	nt	nt	?	nt	nt	i
CCc1ccc(NC(=O)Cn2c(=O)n(CCCCC(=O)NCCc3ccc(Cl)cc3)c(=O)c3ccccc32)cc1	nt	nt	i	nt	nt	i
CCCCc1ccc(NC(=O)c2cc3c(=O)n4ccccc4nc3s2)cc1	nt	nt	i	nt	nt	i
CCN1CCN(Cc2c(O)ccc3c(=O)c(Oc4ccccc4Cl)c(C(F)(F)F)oc23)CC1	nt	nt	i	nt	nt	i
NC(=NCCc1ccccc1)NS(=O)(=O)c1ccc(F)cc1	-9%	2%	16µM*	-8%	11%	i
O=S(=O)(Nc1cccc(-c2ccc(N3CCCCCC3)nn2)c1)c1ccc(F)cc1	?	-28%	i	?	15µM*	?
COc1cccc(-c2ccc3ncnc(NCc4cccs4)c3c2)c1	nt	nt	i	?	?	i
Cc1ccc(-c2cc(C(=O)O)c3sc(N4CCCCC4)nc3n2)cc1	13%	0%	?	-6%	0%	i
CC(C)Oc1ccc(CNC(=O)Cn2nc(N3CCN(c4ccccc4)CC3)ccc2=O)cc1	nt	nt	i	nt	nt	i
